SMILES strings stand for the structures.

For this experiment, the system named is thyroid hormone receptor (endogenous TRα and TRβ). On the set-up: species or system GH3-TRE-Luc (rat pituitary); GH3-TRE-Luc luciferase reporter, antagonist mode against 1 nM T3, loss of signal, qHTS. The note with it: read-out: Average AC50 (uM) GH3-TRE-Antag, antagonist mode, 1 nM T3, no GH3 cytotoxicity hit.
The AC50 is the midpoint of the concentration-response curve, whichever way the signal moves. Turning to `C#C[C@]1(O)CC[C@H]2[C@@H]3CCC4=CC(=O)CC[C@@H]4[C@H]3C(=C)C[C@@]21CC` [Etonogestrel], the AC50 came out at 19.5 µM.

Consider `CCOC(=O)Oc1c(OC)cc(C(=O)O[C@@H]2C[C@@H]3CN4CCc5c([nH]c6cc(OC)ccc56)[C@H]4C[C@@H]3[C@H](C(=O)OC)[C@H]2OC)cc1OC` [Syrosingopine], for which the AC50 worked out at 19 µM.

Turning to `Cc1cc(C(F)(C(F)(F)F)C(F)(F)F)ccc1NC(=O)c1cccc(I)c1C(=O)NC(C)(C)CS(C)(=O)=O` [Flubendiamide], the AC50 stood at 33.5 µM.

`CC(=O)[C@H]1[C@H](C#N)C[C@H]2[C@@H]3CC=C4C[C@@H](O)CC[C@]4(C)[C@H]3CC[C@@]21C` [Pregnenolone carbonitrile]: the AC50 was found to be 13.1 µM.

Take `NC(=O)N(O)[C@@H]1COc2cc(OCc3ccccc3)ccc21` [SB202235]: the AC50 amounted to 85 µM.

For `CCOC(=O)C(C)Oc1ccc(Oc2cnc3cc(Cl)ccc3n2)cc1` (stereo not shown) [Quizalofop-ethyl], the AC50 was 78.2 µM.

As to `C/C=C1/C(=O)C[C@H]2[C@@H]3CCC4=CC(=O)CC[C@]4(C)[C@H]3CC[C@]12C` [Guggulsterone E], the AC50 came to 18 µM.

Regarding `CCC(=O)NCC[C@@H]1CCc2ccc3c(c21)CCO3` [Ramelteon], the AC50 amounted to 39.2 µM.

Consider `COc1cc([C@@H]2c3cc4c(cc3[C@@H](O[C@@H]3O[C@@H]5CO[C@@H](C)O[C@H]5[C@H](O)[C@H]3O)[C@H]3COC(=O)[C@H]23)OCO4)cc(OC)c1OP(=O)(O)O` [Etoposide phosphate], for which the AC50 was found to be 21 µM.

On to `Nc1cc(Cl)c(N)c(Cl)c1` [2,6-Dichloro-1,4-benzenediamine], for which the AC50 is 78 µM.

Source of the values: article PMC6792352, “Limited Chemical Structural Diversity Found to Modulate Thyroid Hormone Receptor in the Tox21 Chemical Library” (Environmental Health Perspectives, 2019).
